Source: the supplement of paper PMC7380943
± gives the standard deviation of the averaged measurements.

Tested on: CLZ3 (HCA2 human fibroblast dual HR-NHEJ reporter)
Assay: NHEJ repair efficiency (GFP+ cells) relative to control (log10 fold); higher = more non-homologous end joining
Details: 5 µM; doxycycline 0.5 ug/mL
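Wherever HR repair efficiency (tdTomato+ cells) relative to control is given: compound given one day before doxycycline, which switches on I-SceI endonuclease expression to create double-strand breaks within the integrated reporter.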
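Wherever NHEJ repair efficiency (GFP+ cells) relative to control is given: compound given one day ahead of doxycycline, which switches on I-SceI endonuclease to cut the chromosomally integrated reporter and create DSBs.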

First: COc1c2occc2cc2ccc(=O)oc12 [Xanthotoxin]
Second: CC(C)=CC(O)C/C(C)=C/COc1c2ccoc2cc2oc(=O)ccc12 (stereo not drawn) [Notopterol]
The “NHEJ repair efficiency (log10)” value of the first is lower: -0.261 for the first, 0.0643 for the second.

Going from `O=c1cc(-c2ccc(O)cc2)oc2cc(O)c(O)c(O)c12` [Scutellarein] to `O=c1cc(-c2ccc(O)cc2)oc2c([C@@H]3O[C@H](CO)[C@@H](O)[C@H](O)[C@H]3O)c(O)cc(O)c12` [Vitexin], the “NHEJ repair efficiency (log10)” value rises from -0.103 to 0.172.

`COc1ccc2c(c1OC)CN(C)CCc1cc3c(cc1C(=O)C2)OCO3` [Allocryptopine] and `COc1c2c(cc3oc(CO)cc(=O)c13)O[C@H](C(C)(C)O)C2` [Cimifugin] are within 0.2 log units of each other in “NHEJ repair efficiency (log10)” value: 0.0337 for the first, 0.0139 for the second.

`C[C@@H]1CC[C@]2(C(=O)O)CC[C@]3(C)C(=CC[C@@H]4[C@@]5(C)CC[C@H](O)[C@@](C)(CO)[C@@H]5CC[C@]43C)[C@@H]2[C@]1(C)O` [Rotundic Acid] and `CC(C)[C@@H](C)/C=C/[C@@H](C)[C@H]1CC[C@H]2C3=CC=C4C[C@@H](O)CC[C@]4(C)[C@H]3CC[C@]12C` [Ergosterol] are within 0.2 log units of each other in “NHEJ repair efficiency (log10)” value: -0.0308 for the first, 0.00511 for the second.

`CC1=C[C@]2(O)O[C@@]3(CC2=C(C)C)[C@@H](C)CC[C@@H]13` [Curcumenol] and `CC(CC(=O)C[C@@H](C)[C@H]1CC(=O)[C@@]2(C)C3=C(C(=O)C[C@]12C)[C@@]1(C)CCC(=O)C(C)(C)[C@@H]1C[C@@H]3O)C(=O)O` (stereo partly drawn) [Ganoderic Acid D] are within 0.2 log units of each other in “NHEJ repair efficiency (log10)” value: 0.129 for the first, 0.113 for the second.

`CC(/C=C/C=C(\C)C(=O)O[C@@H]1O[C@H](CO)[C@@H](O)[C@H](O)[C@H]1O)=C\C=C\C=C(C)\C=C\C=C(/C)C(=O)O[C@@H]1O[C@H](CO[C@@H]2O[C@H](CO)[C@@H](O)[C@H](O)[C@H]2O)[C@@H](O)[C@H](O)[C@H]1O` [Crocin Ii] and `COC(=O)C1=CO[C@@H](O[C@@H]2O[C@H](CO[C@@H]3O[C@H](CO)[C@@H](O)[C@H](O)[C@H]3O)[C@@H](O)[C@H](O)[C@H]2O)[C@@H]2C(CO)=CC[C@H]12` [Genipin 1-Gentiobioside] are within 0.2 log units of each other in “NHEJ repair efficiency (log10)” value: -0.0199 for the first, 0.0417 for the second.

Compared with `COc1c(O[C@@H]2O[C@H](CO)[C@@H](O)[C@H](O)[C@H]2O)cc2occ(-c3ccc(O)cc3)c(=O)c2c1O` [Tectoridin], `O=C(/C=C/c1ccc(O)c(O)c1)O[C@@H]1C[C@](OC(=O)/C=C/c2ccc(O)c(O)c2)(C(=O)O)C[C@@H](O)[C@H]1O` [1,3-Di-O-Caffeoylquinic Acid] is lower in “NHEJ repair efficiency (log10)” value: 0.116 for the first, -0.263 for the second.

Tested on: CLZ3 (HCA2 human fibroblast dual HR-NHEJ reporter)
Assay: HR repair efficiency (tdTomato+ cells) relative to control (log10 fold); higher = more homologous recombination
Details: 5 µM; doxycycline 0.5 ug/mL

`O=c1c2ccccc2nc2n1CCc1c-2[nH]c2ccccc12` [Rutecarpine] and `COc1cc2c(=O)c(-c3ccc(O)cc3)coc2cc1O` [Glycitein] are within 0.2 log units of each other in “HR repair efficiency (log10)” value: -0.0255 for the first, 0.1 for the second.

First: O=Cc1ccc(CO)o1 [5-Hydroxymethyl-2-furaldehyde (5-HMF)]
Second: O=Cc1ccc(O[C@@H]2O[C@H](CO)[C@@H](O)[C@@H](O)[C@H]2O)cc1 [Helicide]
The “HR repair efficiency (log10)” value of the first is lower: -0.326 for the first, 0.0668 ± 0.075 for the second.

Compared with `C[C@@H]1O[C@@H](O[C@H]2[C@H](OC(=O)[C@]34CCC(C)(C)C[C@H]3C3=CC[C@@H]5[C@@]6(C)C[C@H](O)[C@H](O[C@@H]7O[C@H](CO)[C@@H](O)[C@H](O[C@@H]8O[C@H](CO)[C@@H](O)[C@H](O)[C@H]8O)[C@H]7O)C(CO)(CO)[C@@H]6CC[C@@]5(C)[C@]3(C)C[C@H]4O)OC[C@H](O)[C@@H]2O)[C@H](O)[C@H](O)[C@H]1O[C@@H]1OC[C@@H](O)[C@H](O[C@@H]2OC[C@](O)(CO)[C@H]2O)[C@H]1O` [Platycodin D2], `CC1OC(OC2C(OC3CCC4(C)C(CCC5(C)C4CC=C4C6CC(C)(C)CCC6(C(=O)OC6OC(COC7OC(CO)C(O)C(O)C7O)C(O)C(O)C6O)CCC45C)C3(C)CO)OCC(O)C2O)C(O)C(O)C1O` (stereo not drawn) [Dipsacoside B] is higher in “HR repair efficiency (log10)” value: -0.252 for the first, 0.00385 ± 0.11 for the second.

First: CC(=O)[C@H]1CC[C@H]2[C@@H]3CCC4=CC(=O)CC[C@]4(C)[C@H]3CC[C@]12C [Lutin]
Second: C[C@H](CCC(=O)O)[C@H]1CC[C@H]2[C@@H]3CC[C@@H]4C[C@H](O)CC[C@]4(C)[C@H]3C[C@H](O)[C@]12C [Deoxycholic acid]
The “HR repair efficiency (log10)” value of the first is higher: 0.268 for the first, 0.0026 for the second.

`COC(=O)C1=CO[C@@H](O[C@@H]2O[C@H](CO)[C@@H](O)[C@H](O)[C@H]2O)[C@@H]2[C@@H](C)[C@@H](O)C[C@H]12` [Loganin] and `COC(=O)C1=CO[C@@H](O[C@@H]2O[C@H](CO[C@@H]3O[C@H](CO)[C@@H](O)[C@H](O)[C@H]3O)[C@@H](O)[C@H](O)[C@H]2O)[C@@H]2C(CO)=CC[C@H]12` [Genipin 1-Gentiobioside] are within 0.2 log units of each other in “HR repair efficiency (log10)” value: 0.191 for the first, 0.0278 for the second.

Going from `C[C@@H]1O[C@@H](OC[C@H]2O[C@@H](Oc3cc(O)c4c(c3)O[C@H](c3ccc(O)c(O)c3)CC4=O)[C@H](O)[C@@H](O)[C@@H]2O)[C@H](O)[C@H](O)[C@H]1O` [Eriocitrin] to `C[C@@H]1O[C@@H](OC[C@H]2O[C@@H](OCCc3ccc(O)c(O)c3)[C@H](O)[C@@H](O)[C@@H]2OC(=O)/C=C/c2ccc(O)c(O)c2)[C@H](O)[C@H](O)[C@H]1O` [Forsythoside A], the “HR repair efficiency (log10)” value rises from -0.0151 to 0.189.

`O=C(O)c1cc(O)c2c(c1)[C@@H]([C@H]1c3cc(C(=O)O)cc(O)c3C(=O)c3c(O[C@@H]4O[C@H](CO)[C@@H](O)[C@H](O)[C@H]4O)cccc31)c1cccc(O[C@@H]3O[C@H](CO)[C@@H](O)[C@H](O)[C@H]3O)c1C2=O` [Sennoside B] and `CC=C1[C@H](O[C@@H]2O[C@H](CO)[C@@H](O)[C@H](O)[C@H]2O)OC=C(C(=O)OC)[C@H]1CC(=O)OC[C@H]1O[C@@H](OCCc2ccc(O)cc2)[C@H](O)[C@@H](O)[C@@H]1O` (stereo in doubt) [Specnuezhenide] are within 0.2 log units of each other in “HR repair efficiency (log10)” value: 0.0301 for the first, 0.0832 for the second.

First: COc1cc(C2Oc3cc([C@H]4Oc5cc(O)cc(O)c5C(=O)[C@@H]4O)ccc3OC2CO)ccc1O (stereo partly drawn) [Silymarin Ⅱ]
Second: O=c1cc(-c2ccc(O)cc2)oc2c([C@@H]3O[C@H](CO)[C@@H](O)[C@H](O)[C@H]3O)c(O)cc(O)c12 [Vitexin]
The “HR repair efficiency (log10)” value of the first is lower: -0.127 for the first, 0.126 for the second.

`OC[C@H]1O[C@H](OC[C@H]2O[C@H](O[C@]3(CO)O[C@H](CO)[C@@H](O)[C@@H]3O)[C@H](O)[C@@H](O)[C@@H]2O)[C@H](O)[C@@H](O)[C@H]1O` [Raffinose] and `CC(/C=C/C=C(\C)C(=O)O[C@@H]1O[C@H](CO)[C@@H](O)[C@H](O)[C@H]1O)=C\C=C\C=C(C)\C=C\C=C(/C)C(=O)O[C@@H]1O[C@H](CO[C@@H]2O[C@H](CO)[C@@H](O)[C@H](O)[C@H]2O)[C@@H](O)[C@H](O)[C@H]1O` [Crocin Ii] are within 0.2 log units of each other in “HR repair efficiency (log10)” value: -0.00512 for the first, 0.0485 for the second.

`COc1ccc(C(=O)O)cc1` [Anisic Acid] and `COc1cc(OC)c2ccc(=O)oc2c1` [5,7-Dimethoxycoumarin] are within 0.2 log units of each other in “HR repair efficiency (log10)” value: 0.118 for the first, 0.0758 for the second.

First: C[N+](C)(C)CC(=O)O [Betaine]
Second: COc1c2c(cc3oc(CO)cc(=O)c13)O[C@H](C(C)(C)O)C2 [Cimifugin]
The “HR repair efficiency (log10)” value of the first is lower: -0.337 for the first, -0.0036 for the second.

`COc1cc2c(cc1O)CC[n+]1cc3c(OC)c(OC)ccc3cc1-2` [Jatrorrhizine] and `COc1cc2c(cc1OC)[C@@H]1Cc3ccc(OC)c(OC)c3CN1CC2` [Rotundine] are within 0.2 log units of each other in “HR repair efficiency (log10)” value: 0.0284 for the first, 0.112 for the second.

`CC(=O)O[C@@H]1C[C@@]23C[C@@]24CC[C@H](O[C@@H]2OC[C@@H](O)[C@H](O)[C@H]2O)C(C)(C)[C@@H]4CC=C3[C@]2(C)C[C@@H]3OC4(C[C@@H](C)[C@@H]3[C@@]12C)OC(O)C1(C)OC41` (stereo partly drawn) [Cimicifugoside] and `C[C@@H]1CC[C@]2(C(=O)O)CC[C@]3(C)C(=CC[C@@H]4[C@@]5(C)CC[C@H](O)[C@@](C)(CO)[C@@H]5CC[C@]43C)[C@@H]2[C@]1(C)O` [Rotundic Acid] are within 0.2 log units of each other in “HR repair efficiency (log10)” value: 0.0562 for the first, 0.0236 for the second.

`COc1cc(/C=C/C(=O)CC(=O)/C=C/c2ccc(O)c(OC)c2)ccc1O` [Curcumin] and `O=C(/C=C/c1ccc(O)c(O)c1)O[C@@H]1C[C@](OC(=O)/C=C/c2ccc(O)c(O)c2)(C(=O)O)C[C@@H](O)[C@H]1O` [1,3-Di-O-Caffeoylquinic Acid] are within 0.2 log units of each other in “HR repair efficiency (log10)” value: -0.113 for the first, -0.0833 for the second.

`COc1cc2ccc(=O)oc2c(OC)c1O` [Isofraxidin] and `COc1c2occc2cc2ccc(=O)oc12` [Xanthotoxin] are within 0.2 log units of each other in “HR repair efficiency (log10)” value: -0.153 for the first, -0.0664 for the second.

`C/C1=C\CC[C@]23O[C@H]2[C@@H](OC3=O)c2c(C)coc2C1` [Linderane] and `COc1ccc2c(c1OC)CN(C)CCc1cc3c(cc1C(=O)C2)OCO3` [Allocryptopine] are within 0.2 log units of each other in “HR repair efficiency (log10)” value: 0.0607 for the first, 0.04 for the second.

Going from `COc1cc2c(cc1OC)[C@H]1[C@@H](C)c3ccc(OC)c(OC)c3CN1CC2` [Corydaline] to `COc1c(O[C@@H]2O[C@H](CO)[C@@H](O)[C@H](O)[C@H]2O)cc2occ(-c3ccc(O)cc3)c(=O)c2c1O` [Tectoridin], the “HR repair efficiency (log10)” value rises from -0.191 to 0.192.

`O=c1cc(-c2ccc(O)cc2)oc2cc(O)c(O)c(O)c12` [Scutellarein] and `CC(C)=CC(O)C/C(C)=C/COc1c2ccoc2cc2oc(=O)ccc12` (stereo not drawn) [Notopterol] are within 0.2 log units of each other in “HR repair efficiency (log10)” value: -0.025 for the first, 0.151 for the second.

`CC1=C[C@]2(O)O[C@@]3(CC2=C(C)C)[C@@H](C)CC[C@@H]13` [Curcumenol] and `CC(C)[C@@H](C)/C=C/[C@@H](C)[C@H]1CC[C@H]2C3=CC=C4C[C@@H](O)CC[C@]4(C)[C@H]3CC[C@]12C` [Ergosterol] are within 0.2 log units of each other in “HR repair efficiency (log10)” value: 0.132 for the first, 0.141 for the second.

For `CC(CC(=O)C[C@@H](C)[C@H]1CC(=O)[C@@]2(C)C3=C(C(=O)C[C@]12C)[C@@]1(C)CCC(=O)C(C)(C)[C@@H]1C[C@@H]3O)C(=O)O` (stereo partly drawn) [Ganoderic Acid D], the “HR repair efficiency (log10)” value was -0.241.
